# Reference: PubChem BioAssay AID1259313 (Sanford-Burnham Center for Chemical Genomics, 2017)
# Screen size: about 340,000 compounds; about 8,500 (2.5%) were called active. This excerpt belongs to a sample that is enriched for actives. A number with no mark means an inactive call.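 How the source made its calls: active means melting temperature shift of at least 10% of the positive control shift, at one fixed dose; inactive means the rest.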
# Tested on: Glutamate receptor ionotropic, NMDA 3A (GRIN3A) ligand-binding domain
# Experiment: NR3A LBD thermal stabilization by compounds – biophysical, differential scanning fluorimetry, uHTS, primary screen (AID 1259313)
# Conditions: at 25 µM, stronger effect = higher value, 0% = protein alone, 100% = glycine-bound protein
row,SMILES,Tm shift relative to glycine control
1,COC(=O)C(C)Oc1ccc2c(c1)O/C(=C\c1cccc(Br)c1)C2=O (stereo not given),-2.66%
2,CCn1c(SC)nc(O)c(C(c2ccc(OC)c(O)c2)c2c(O)nc(SC)n(CC)c2=O)c1=O,-1.71%
3,CCCCNC(=O)c1onc(CSc2cccc(OC)c2)c1C(=O)O,3.23%
4,COc1ccc(Nc2cc(=O)oc3ccccc23)cc1,13.9% (active)
5,Cc1cc(NCc2ccco2)n2c(nc3ccccc32)c1C#N,19.7% (active)
6,COc1ccc(CN2CC(C(=O)NCCc3ccc(Cl)cc3)CC2=O)cc1 (stereo not given),-2.13%
7,Cc1cccc(N=C2NC(=O)CS2)c1C,5.95%
8,O=C(O)/C=C/c1ccc(OCCCF)cc1,-1.35%
9,CCOC(=O)CCCCCC(=O)Nc1ccc2c(c1)CC(=O)N([C@@H](C)CO)C[C@H](C)[C@@H](CN(C)Cc1ccccc1)O2,0.56%
10,O=C(N/N=C/c1ccc(OCc2ccccc2)cc1)c1ccc(O)cc1,28.3% (active)
11,O=C(N/N=C/c1ccccn1)c1cccc(NC(=O)c2ccc(Cl)cc2)c1,21.2% (active)
12,CC(C)OC(=O)c1ccc(COc2ccc3ccc(=O)oc3c2)o1,1.19%
13,Cc1ccc(C)c(OCc2cc(C(=O)N3CCN(c4cnccn4)CC3)no2)c1,4%
14,Cc1cc(C)cc(OCC(=O)OCC(=O)NC2CCCC2)c1,1.75%
15,Cc1nc2cc(NC(=O)Nc3cccc(F)c3)ccc2n1C,-0.72%
16,COc1ccc(C)cc1S(=O)(=O)Nc1cccc(Cl)c1Cl,-5.61%
17,CC(=O)Nc1ccc(Nc2nc3c(S(=O)(=O)c4ccc(C)c(C)c4)nnn3c3ccccc23)cc1,14.7% (active)
18,CCC(=O)Nc1ccc2nn(-c3ccc(F)cc3)nc2c1,-10.1%
19,COc1ccccc1N1CCN(S(=O)(=O)CCNC(=O)c2ccc(OC(C)C)cc2)CC1,0.83%
20,S=C(NCC1COc2ccccc2O1)Nc1ccc(Br)cc1 (stereo not given),14.7% (active)

row,SMILES,Tm shift relative to glycine control
1,Cc1ccc(C(=O)NNC(=O)c2cccs2)cc1,0.08%
2,CCCCN(C)C(=O)C1CCN(Cc2ccccn2)CC1,1.37%
3,O=C(Nc1ccc(-c2nnc(-c3ccccc3)o2)cc1)c1ccc(Br)o1,35.9% (active)
4,Cc1nc2ccccn2c(=O)c1NC(=O)c1cccs1,2.62%
5,O=C(/C=C/c1ccco1)Nc1ccc(Oc2ccccc2)cc1,2.36%
6,Cc1cc(C)cc(NC(=O)CSc2ccccc2)c1,0.84%
7,Cc1ccc(CNC(=O)CSc2nnc3c(n2)[nH]c2ccc(F)cc23)cc1,2.6%
8,COc1ccc(NC(=O)N2CCCC2C(=O)NCc2ccccc2Cl)cc1 (stereo not given),-2.42%
9,COC(=O)C1CCN(C(=O)c2ccc3oc(Cc4ccc(Cl)cc4)nc3c2)CC1,0.94%
10,O=[N+]([O-])c1ccccc1S(=O)(=O)Nc1cccc2cccnc12,-0.26%
11,CCn1nc(C)c(/C=N/NC(=O)Cc2ccc(Cl)cc2)c1C,1.94%
12,CSc1cc(C)[nH]c(=O)n1,1.65%
13,N#Cc1cc([N+](=O)[O-])ccc1NC(=O)COC(=O)c1cnccn1,0.45%
14,COc1cc(C(=O)NCCOC(=O)c2cccc(N(C)C)c2)cc(OC)c1OC,0.47%
15,COc1ccc(Br)cc1/C=N/NC(=O)c1cccc(S(=O)(=O)N2CCOCC2)c1,-9.01%
16,CCOc1ccc(CN2CCN(CCCc3ccccc3)C(CCO)C2)cc1 (stereo not given),0.91%
17,COc1cc(/C=C2\Oc3ccc(C#Cc4ccc(O)cc4)cc3C2=O)cc(OC)c1,16.2% (active)
18,COc1cc(OC)cc(C(=O)NCC(=O)N2CCCCCCC2)c1,3.22%
19,CNC(=S)N1CCC(NC(=O)C(Cc2ccc(F)cc2)NC(C)=O)CC1 (stereo not given),-1.22%
20,Cn1nnnc1SCC(=O)N1CCN(Cc2ccccc2)CC1,0.27%

row,SMILES,Tm shift relative to glycine control
1,Brc1ccc(-c2nnc(-c3ccccc3)o2)o1,-0.09%
2,N#C/C(=C(/O)COC(=O)COc1ccc(Cl)cc1)c1nc2ccccc2[nH]1,7.42%
3,CCc1cc(C(N)=O)c(NC(=O)c2ccc(OC)cc2)s1,12.6% (active)
4,COc1cccc2c1C(=O)c1c(O)c3c(c(O)c1C2=O)CC(O)(C(C)=NNC(=O)c1ccc(Cl)c(Cl)c1)CC3OC1CC(N)C(O)C(C)O1 (stereo not given),-18.1%
5,O=C(Nc1ccc(S(=O)(=O)Nc2nccs2)cc1)c1cccc(S(=O)(=O)N2CCOCC2)c1,-7.34%
6,CC(=O)c1c(C)[nH]c(C(=O)OCC(=O)Nc2sc3c(c2C#N)CCCC3)c1C,4.13%
7,COCCCNC(=S)N(Cc1ccccc1)Cc1ccc(F)cc1,0.84%
8,CC(C)c1ccc(S(=O)(=O)N2CCN(C(C)C(=O)NC3CCCC3)CC2)cc1 (stereo not given),-0.92%
9,Cn1cccc1C(=O)N1CCc2ccccc2C1,38.1% (active)
10,O=C(Nc1nccs1)C1CCCN1S(=O)(=O)c1cccc2cccnc12 (stereo not given),0.08%
11,O=C(Nc1ccc(C(F)(F)F)cc1)c1cccc(-n2cnnn2)c1,-5.14%
12,Cc1ccc(-c2nn(-c3ccccc3)cc2C(=O)Nc2cccc(S(=O)(=O)N3CCOCC3)c2)cc1,10.7% (active)
13,Cc1nc2ccccc2n1CC(=O)N/N=C/c1cccs1,-4.96%
14,Cc1ccccc1NC(=O)CSc1nc2ccc(Nc3nc(N4CCOCC4)nc(N4CCOCC4)n3)cc2s1,-1.11%
15,O=C(N/N=C/c1c(Cl)[nH]c2ccccc12)c1sc2ccccc2c1Cl,28.2% (active)
16,CCOc1ccc(NC(=O)Nc2cc(C)ccc2OC)cc1,-2.2%
17,COc1ccc(NS(=O)(=O)c2ccc(NC(=O)c3ccc(N(C)S(C)(=O)=O)cc3)cc2)cc1,-0.38%
18,Cc1cc(Cl)c(S(=O)(=O)N(C)C)cc1OCC(N)=O,10.2% (active)
19,Cc1ccc(NC(=O)Cn2c(=O)n(CCC(=O)NC3CCN(Cc4ccccc4)CC3)c(=O)c3ccccc32)cc1,0.79%
20,CSc1nsc(NC(=O)Nc2ccccc2)n1,19.7% (active)
